# Data reported in the supplement of paper PMC11417369.
# ± gives the standard deviation of the averaged measurements. The full ranking holds about 25,000 sequences; the median of “ln(normalized median fluorescence intensity)” is about 10, and the highest 2% start at about 12. This excerpt belongs to a sample that is enriched for the highest values.
# System: PfAP2-G AP2 domain (GST-tagged)
# Experiment: gcPBM binding intensity (ln(normalized median fluorescence intensity)); higher = stronger DNA binding
# Method in brief: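 GST-tagged P. falciparum DNA-binding domains produced in E. coli were incubated for 1 h on an Agilent 4 × 180k array of primer-extended double-stranded 36-bp intergenic genomic probes with negative controls. Binding intensity is the highest Masliner-normalised natural-log median intensity across replicate spots of either probe orientation, with bound protein detected by Alexa488 anti-GST antibody at 488 nm.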
row,Sequence,gcPBM binding intensity (ln)
1,ATATATTTATATAGGTGTACATATTTTGCTATTCAA [XGTACX_site5199],11.6 ± 0.77
2,AATAAATATATATTCACACACAAACATATATATATA [CACACA_site4023],10.1 ± 0.45
3,AAAAATTTAAGTGGGGGTACATTTTTTTAACACCTT [XGTACX_site1093],11.6 ± 0.66
4,ATGAATTAACCTAATCGTACAATAAATATTATTATA [XGTACX_site596],11 ± 0.81
5,ATATATACCTATATTACACACTTCTTATTCTAAGAA [CACACA_site7421],9.865 ± 0.092
6,ATATATATATAAAGGAGTACATACATTAAAAAAAAA [XGTACX_site1095],11.7 ± 1
7,TATATATATTATATATGTACATATATTTTTTTTTTT [XGTACX_site127],11.2 ± 0.81
8,ATTATATTAAAATACACACCCAAATATTAAAAAGAT [CACACA_site5613],10.4 ± 0.19
9,ATATATATATATTTATGTACATATACATAATGTATA [XGTACX_site6387],11.2 ± 0.76
10,AATATATAAACACGTACACACACATATATGTATATA [CACACA_site9168],11.6 ± 1
11,AAAAATATATAAACACGTACACACACATATATGTAT [XGTACX_site7436],11.6 ± 0.88
12,TCATATAAATACACGTGTACATATATATATTACAGT [XGTACX_site1954],11.5 ± 0.81
13,GTATATATGTATATGTGTACATATATTTTATAATAT [XGTACX_site5703],11.3 ± 0.79
14,CTTTAAACCCTGAACACACACAAATACACCCAAAAA [CACACA_site4297],10.7 ± 0.54
15,ATGCTTTTTTATAAAAGTACATAAAGTTTTTACACT [XGTACX_site7307],11.3 ± 0.81
16,TATGAGGAAACGTGGTGTACTTTTTTTTAATAAAAA [XGTACX_site1351],11.6 ± 0.93
17,TATAATTATATTTGGAGTACAAATTTTTTTTTTTTT [XGTACX_site7494],11.5 ± 0.9
18,CTATTTTTTGTATAAACATGCATATAGTAGATATGG [TGCATGCA_site670],10.1 ± 0.23
19,CAGGGCAGGGGGAAGGGTACACATAAAAGAAAATAA [XGTACX_site172],11.7 ± 1.1
20,CAGTATTACATGAGGACACACACAAAAAAAATATAT [CACACA_site8156],11.3 ± 0.86
21,TGTTCCGAAGGTTGTACACACATAGAAATATACATA [CACACA_site3874],11.6 ± 0.74
22,TCTTTTGTTTAACCTACATGCAGAATATAAGTCTTC [TGCATGCA_site99],10 ± 0.2
23,AATATATATGAAAAAAGTACTCAAGGAATAAAAAAA [XGTACX_site7720],11.3 ± 0.67

row,Sequence,gcPBM binding intensity (ln)
1,ATTTATATTTAATATACACACATTATTTTTTTATAT [CACACA_site574],9.955 ± 0.021
2,CATACATATACTTTGTGTACATATATATATTATATA [XGTACX_site97],11.4 ± 0.78
3,ATATTTTTTTTTTCGTGTACGCATAAATATATCTAA [XGTACX_site3360],11.6 ± 0.95
4,TTATGTATAAACACACGTACACACACTAAGTATATC [XGTACX_site3254],11.5 ± 1
5,TGCCTATGACATGAATGTACATTAAAATTAAATAAA [XGTACX_site7126],10.8 ± 0.52
6,TAATGGTATAAAAAATGTACATGTTTTTTTACAATT [XGTACX_site4285],11.2 ± 0.54
7,GGGGGGAGGGTGAATACACACGTAATAATCATAAAC [CACACA_site8502],11.6 ± 0.79
8,TATACACATATATAAAGTACATATATGTGTAAAAAA [XGTACX_site8582],11 ± 0.64
9,AGTTATATGTACTACACACGTACACAAAATAAGATA [CACACA_site3719],11.6 ± 0.75
10,AATAAAAAACTACAATATACAAAATTATTAAATCAA [GTGCAC_negctrl_site703],9.56 ± 0.35
11,ATTAACACATTTAAGTGTACATATATAAATATATAT [XGTACX_site7098],11.4 ± 0.83
12,GAACGTATCATGTGTACACACAAATTGTTTTTTTTT [CACACA_site2020],11.7 ± 0.91
13,ACCTTAAATAATACATGTACAAAAAAATTTATAATA [XGTACX_site1043],11 ± 0.49
14,TTTTTTTTTTTATGTGCACACAAAAGATGCTTATAT [CACACA_site2347],10.6 ± 0.53
15,ACCTATTTATAATAGTGTACGTACAAATTTGTTTAC [XGTACX_site8176],11.7 ± 0.89
16,TTATATTTTATTATGTGTACGTATATAATATAATAT [XGTACX_site6230],11.6 ± 0.97
17,ATATATATTTTTATAACACACAATGATGTACATTAC [CACACA_site1076],11.3 ± 0.84
18,TTTATTTTTCATTGGGGTACACAAGTTTATTTTATT [XGTACX_site4263],11.7 ± 0.96
19,AATGCTATCTTCTTATTTTTCATACACAACATGAAC [CACACA_negctrl_site1809],10.2 ± 0.11
20,CCGTATTCAAAAAGGAGTACACAATTATATGTTATA [XGTACX_site641],11.7 ± 1
21,ATGTGATATAAGTACACACACATATGTATATAGAAT [CACACA_site1823],11.5 ± 1.1
22,ACAAGTTAAAATATTACACACATATAAATATATATA [CACACA_site3132],9.84 ± 0.099
23,GTTTATTTTTTCATTTGTACACATAAATAAATATAT [XGTACX_site7752],11.5 ± 0.75

row,Sequence,gcPBM binding intensity (ln)
1,AAAAAAAAAAAAAAAAGTACAAATAAAAAAAAAATA [XGTACX_site4814],11.4 ± 0.85
2,ATAATACCATTAATTTGTACATATATATTATATATA [XGTACX_site4345],10.9 ± 0.49
3,ATATAATAAACGTGTACACAATTAAATTATTATATA [CACACA_site5017],11.7 ± 1.1
4,TAATATATTTATAAGTGTACACATTATATAAATCCC [XGTACX_site8875],11.7 ± 0.74
5,TTCATCTTAAAATTGGGTACATAACACAAAGTATAA [XGTACX_site1894],11.3 ± 0.93
6,TGGAATAATACGCGTACACACATATATATATTAATA [CACACA_site131],11.8 ± 0.97
7,TTTTTTTTTTTTTTTTTTTTTTTGCTCAGTGTGGTA [CACACA_negctrl_site29],9.95 ± 0.56
8,TATACATTTATGTACACACACATATCTGTATATTTA [CACACA_site5617],11.5 ± 0.97
9,TTACATGTAAAAGGTACACACATTATGTATACAAAT [CACACA_site1117],11.4 ± 0.88
10,ATTTATGAAAAGTAAAGTACACACAGGAAAAAAAAA [XGTACX_site3564],11.4 ± 0.72
11,TTTATACAAATATGTACACACTAAATATATATTATG [CACACA_site4413],11.5 ± 0.77
12,AATAATTTCCAAAAATGTACATATATTTACATATAT [XGTACX_site1790],10.9 ± 0.52
13,TTTTTTTTAAAACTATGTACGTAAAAATTGTAGTTT [XGTACX_site2302],11.7 ± 0.91
14,ATGTATATTTTTAAAAGTACAGAATTTTCATATGAA [XGTACX_site5754],11.3 ± 0.93
15,GATATAATTATGTGTACACAATTTTTTTTTTTTTTT [CACACA_site4501],11.7 ± 0.87
16,ATATAATATATATGGTGTACATTTTTTAGTGCTATT [XGTACX_site1662],11.4 ± 0.76
17,CCTCCCATTTTTACACGTACACATTTAAAATAGACT [XGTACX_site5640],11.7 ± 1.1
18,ATTATATTTTTAAGTACACACATATAAATAAATATA [CACACA_site7682],11.4 ± 1
19,AAAAAAAAAAAAAAAAGTACACAGTAGAATTAAATG [XGTACX_site1843],11.7 ± 0.92
20,AATGTTAAAAATGAAAGTACATGGAATTTATTATTT [XGTACX_site4095],11 ± 0.56
21,ATATGTTCCGAAGGTTGTACACACATAGAAATATAC [XGTACX_site8227],11.6 ± 1
22,TATTATCTGTAGTGTACACATATTATATAGTACTTT [CACACA_site4582],11.8 ± 1
23,TACATTGTATACATATGTACACATATATATATATAT [XGTACX_site6174],11.5 ± 0.71

row,Sequence,gcPBM binding intensity (ln)
1,TTTGTTTTATGTGGTTGTACACAAATACAATTTAAA [XGTACX_site5156],11.6 ± 1.1
2,GGTGTTAAAAAATACACACACAAAAAAAAAAAAAAA [CACACA_site138],9.95 ± 0.51
3,ATAATAATATGTGGGTGTACATATACACATATATAT [XGTACX_site4356],11.3 ± 0.71
4,AAAAAATATAAAACGAGTACATATATAATAAGCAAA [XGTACX_site1360],11.4 ± 0.82
5,TATTATGTCTAAAATAACATATTAATATATTATTTC [CACACA_negctrl_site285],9.77 ± 0.11
6,TACATACACAGACACACACACATATATATATATATA [CACACA_site3557],10.2 ± 0.38
7,AAAAGAAAAAAAAGTACACACATGTATATTAAGCGT [CACACA_site5402],11.5 ± 0.83
8,TATATTTATTTTCTGTGTACACATATGTTGTGTATT [XGTACX_site7640],11.6 ± 1
9,TATTTTTACCCATAAAGTACACATAAATATAAAATA [XGTACX_site177],11.5 ± 1
10,AAAAAAAAAAAAAAAAGTACACAAATTTTAAAAATT [XGTACX_site3006],11.6 ± 0.88
11,TACAGACATACATACACACATACATACAGACATACA [CACACA_site1941],10.1 ± 0.3
12,ACATACATACCCCCACGTACGTACCGAAACACCACC [XGTACX_site1982],11.5 ± 0.74
13,AATAGTAAAAGATATACACACACCAAAAAATATAAT [CACACA_site5293],10.2 ± 0.12
14,CGTTACACAAAAATATGTACATATATACATATATAT [XGTACX_site4631],11.1 ± 0.64
15,ATAAAATATAAAAATTGTACGATAATAATAGTAGGA [XGTACX_site8951],10.8 ± 0.36
16,CTCAATATATTTGATTTACACACTTACAATGTATAT [CACACA_site8982],10.04 ± 0.078
17,TACAGATAAATATACATACATATATATATATATATA [XGTACX_negctrl_site182],9.86 ± 0.42
18,TCATATTCCAAGTGTACACATAAATCCCTAATAACA [CACACA_site5167],11.7 ± 0.94
19,TTCCATGTAGGACATGCATGCAGTTTTTAAAATATT [TGCATGCA_site481],11 ± 0.69
20,ATAGCCAAAAATCATGCACACCTAAAAAAAAAAAAA [CACACA_site8826],10.1 ± 0.6
